TRHR ag: qHTS for Small Molecule Agonists and Allosteric Enhancers of Human TRH Receptor: Primary Screen for Agonists. TRHR cells, calcium flux fluo-8, FDSS agonist mode. AID 493084, 2011. activation, % at 2 µM. Thyrotropin-releasing hormone receptor (Homo sapiens), P34981. 0.18% of 360,000 active; further: 0% is about no effect
Target sequence (P34981 whole entry, looked up): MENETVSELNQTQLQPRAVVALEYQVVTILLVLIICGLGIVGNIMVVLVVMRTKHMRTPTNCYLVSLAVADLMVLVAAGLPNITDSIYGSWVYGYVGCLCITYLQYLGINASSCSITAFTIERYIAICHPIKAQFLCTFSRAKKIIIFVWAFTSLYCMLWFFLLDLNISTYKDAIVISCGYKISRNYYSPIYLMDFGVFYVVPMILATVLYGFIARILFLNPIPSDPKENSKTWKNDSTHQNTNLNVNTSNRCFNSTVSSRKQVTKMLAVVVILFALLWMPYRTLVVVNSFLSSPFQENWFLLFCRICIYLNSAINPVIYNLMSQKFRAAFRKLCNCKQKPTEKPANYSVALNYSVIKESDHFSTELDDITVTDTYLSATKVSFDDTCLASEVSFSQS
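TRHR-expressing cells loaded with fluo-8 calcium dye; 23 nL library compound pin-transferred, kinetic FDSS fluorescence (Ex 480/Em 530) recorded about 180 s for agonist-induced calcium release, before a 10 nM TRH EC20 addition for potentiator mode.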
D1 antag: Antagonist of Human D 1 Dopamine Receptor: qHTS. D(1A) dopamine receptor (Homo sapiens), P21728. 3.2% of 360,000 active. activity change, negative = inhibition, % at 10 µM. HEK293 TREx D1 cells, calcium flux, dopamine EC80; active compounds read low; in the data active means activity change below about -30%; further: on the % scale 0 is the no-effect control and ±100 the full control effect
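Kinetic fluorescence of a calcium dye serves as the read-out. D1-expressing Hek293 Trex cells, induced overnight at 30 C, are exposed to compound for 180 s before an EC80 dopamine addition, then read 180 s further.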
D1 agonist: Allosteric Agonists of the Human D1 Dopamine Receptor: qHTS; HEK293 T-REx D1 cells, calcium flux, agonist mode; activation, % at 2 µM; AID 504660, 2011; 1% of 360,000 active; further: 0% is about no effect
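Inducible HEK293 T-REx D1 cells, force-coupled to calcium signalling, were plated at 4000 cells/well with tetracycline and held overnight at 30 C. After no-wash calcium dye loading, compound-evoked calcium rise over 180 s flagged agonists.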
D1 potentiator: Potentiators of Human D1 Dopamine Receptor: qHTS. D(1A) dopamine receptor (Homo sapiens), P21728. HEK293 TREx D1 cells, calcium flux, dopamine EC20 potentiation. potentiation, % at 10 µM. 0.036% of 360,000 active. AID 504651, 2011; in the data active means potentiation above about 30%; further: 0% is about no effect
TRHR enhancer: qHTS for Small Molecule Agonists and Allosteric Enhancers of Human TRH Receptor: Primary Screen for Enhancers | TRHR cells, fluo-8 calcium fluorescence, EC20 TRH enhancement | enhancement, % at 2 µM | Thyrotropin-releasing hormone receptor (Homo sapiens), P34981 | AID 493056, 2011 | 0.66% of 360,000 active; in the data active means enhancement above about 30%; further: 0% is about no effect
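TRHR-expressing cells loaded with fluo-8 calcium dye were read kinetically (ex 480/em 530) during compound addition, then stimulated with an EC20 of TRH (10 nM final). Enhancement of the Gq-mediated intracellular calcium response was scored.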
Starred values were filed as active, the others as inactive; ! = not active in a repeat. A selection: hits, their analogues and other compounds. The true share with any hit is near 4.6%. Unless noted, no stated cut-off is given here; in the data, active means activation above about 30%; inactive means the rest.

SMILES	TRHR ag	D1 antag	D1 agonist	D1 potentiator	TRHR enhancer
Cc1cc(NC(=O)C2CCCN(S(=O)(=O)c3cn(C)cn3)C2)ccc1Br (centres undefined)	-1	-6	1	0	3
COc1ccc(C)cc1NC(=O)C(OC(=O)c1ccc([N+](=O)[O-])o1)c1ccccc1 (centres undefined)	-1	-48*	0	0	-5
O=S(=O)(NCc1ccc(F)cc1)c1ccc(Br)cc1Br	0	-32*	-1	3	-9
CC(C)C(=O)NCCSc1c[nH]c2ccccc12	0	-87*	0	-10	11
CCOc1ccccc1NC(=O)N1CCN(S(=O)(=O)c2ccc3c(ccn3C)c2)CC1	-1	3	4	1	-2
CCOc1ccc(Sc2cc(C(=O)NCc3ccccc3Cl)c3ccccc3n2)cc1	1	-36*	4	-2	11
O=C(NNc1c(Cl)cccc1Cl)c1c(F)cccc1Cl	-1	-35*	2	-7	-8
OCCOCCN1CCN(C(c2ccccc2)c2ccc(Cl)cc2)CC1 (centres undefined)	1	11	10	-3	4
Cc1cc(CN2CCCCC2C(=O)Nc2ccc(Oc3cccnc3)cc2)oc1C (centres undefined)	0	-33*	3	-6	5
Cc1ccc(/C=N/N(C)C2=NS(=O)(=O)c3ccccc32)o1	-1	-43*	2	-3	-1
Cc1c(NC(=O)Cc2ccc(F)cc2)cccc1-c1nc2cccnc2s1	-1	-11	2	-2	-2
Cn1cc(S(=O)(=O)N2CCCCC2)cc1C(=O)N1CCN(c2ccc(F)cc2)CC1	0	-6	-1	3	2
O=C(CCCOc1ccc(Cl)cc1Cl)NNC(=O)c1ccc(NC(=O)c2ccccc2)cc1	-1	7	11	2	1
Cc1ccccc1OCCn1c(-c2ccc(Cl)cc2)nc2ccccc2c1=O	0	13	2	2	3
COc1cc(/C=C2\CC/C(=C\c3cc(OC)c(OC)c(OC)c3)C2=O)cc(OC)c1OC	0	2	2	-3	0
COc1cccc(CN(C(=O)c2ccccc2)C2CCS(=O)(=O)C2)c1 (centres undefined)	0	-35*	1	-11	-7
O=C(CCCc1nc2ccccc2s1)NCc1ccccc1F	-1	-42*	2	6	-3
Cc1ccc(Oc2coc3cc(OCC(=O)NC4CCCCC4)ccc3c2=O)cc1	0	-1	1	-2	-6
Cc1ccc(Nc2sc(C(=O)c3ccc(F)cc3)c(N)c2S(=O)(=O)c2ccc(C)cc2)cc1	4	-30*	79*	-2	5
O=C(Cc1csc(-c2ccc(Cl)cc2)n1)Nc1cccc(S(=O)(=O)NC2=NCCC2)c1	0	-16	-1	-3	0
Cc1cccc(-c2nc(NCCCN3CCOCC3)c3ccccc3n2)c1	-1	-7	50*	3	9
COc1ccc(-c2nnc(SCC(=O)Nc3ccc(C(C)=O)cc3)nc2-c2ccc(OC)cc2)cc1	0	-70*	3	-9	2
CC(=O)N1c2ccc(S(=O)(=O)N3CCCC(C(=O)NCc4ccccc4Cl)C3)cc2CC1C (centres undefined)	0	-11	1	-4	6
Cc1ccc(OCCC(=O)Nc2ccc3c(c2)OCO3)cc1	1	6	1	-1	4
Cc1cc(C)c(NC(=O)Cc2csc(C)n2)c(Cl)c1	0	12	0	-1	-1
SMILES	TRHR ag	D1 antag	D1 agonist	D1 potentiator	TRHR enhancer
NC(=O)CSc1nnc2sc3ccccc3n12	0	-15	1	32*	14
CC(C)(C)c1ccc(-c2c(C#N)c(N)nc3c2CCCC3)s1	0	-4	1	-3	0
CCOC(=O)C1=C(O)/C(=C/c2cn(CC(=O)N3CCCC3)c3ccccc23)SC1=Nc1ccccc1	16	-9	32*	-4	-1
CCOC(=O)[C@H]1[C@H]2COc3ccc(Br)cc3[C@@H]2N2C(=O)CN(Cc3ccc(OC)cc3)C(=O)[C@@]12C	0	-30*	0	2	-2
Cc1cc(NC(=O)c2cccs2)cc(-c2nc3cc(Cl)ccc3o2)c1O	0	3	1	-3	-3
Cc1nnc(SC(C)C(=O)Nc2nccs2)s1 (centres undefined)	0	-33*	3	-5	1
CC(/C=N/Nc1nc2ccccc2[nH]1)=C\c1ccccc1	0	-42*	0	-7	-4
CS(=O)(=O)/C(C#N)=C/c1cccn1S(=O)(=O)c1ccccc1	0	-16	3	-4	0
O=c1cc(/N=C/c2coc3c(ccc4ccccc43)c2=O)[nH]c(=S)[nH]1	0	-31*	7	1	-1
Cc1ccsc1C(=O)OCC(=O)Nc1cccc(S(=O)(=O)NC2=NCCCCC2)c1	-1	-42*	5	1	-4
CCCn1ncc([C@@H]2C[C@H]3CN(Cc4cccc(Cl)c4)C(=O)[C@]34CCCN24)c1C	-2	-31*	0	0	-5
O=C(COC(=O)c1cccc([N+](=O)[O-])c1)Nc1ccc(Cl)cn1	1	5	3	-14	-5
COc1ccc(S(=O)(=O)c2nnn(-c3cccc(OC)c3)c2N)cc1	2	1	30	-2	-1
Cc1ccc2oc(C(=O)N(Cc3cccc(F)c3)C3CCS(=O)(=O)C3)c(C)c2c1 (centres undefined)	0	-18	7	2	3
CC(=O)CSc1nnc2[nH]c(=O)cc(N)n12	0	-9	7	4	1
COc1ccc(-c2cnc(C)o2)cc1S(=O)(=O)Nc1ccc(C)c(F)c1	1	9	4	0	-4
O=C(Nc1cccc(NC(=O)c2cccc([N+](=O)[O-])c2)n1)c1cccc([N+](=O)[O-])c1	0	-34*	4	-9	-7
COc1ccc(OC)c(S(=O)(=O)N2CCN(Cc3nc4ccc(C)cc4o3)CC2)c1	-1	3	-1	1	-1
N#C/C(=C\c1ccc(N2CCOCC2)c([N+](=O)[O-])c1)c1nc2ccccc2[nH]1	0	-26	1	-7	-5
CCCS(=O)(=O)c1ncc(Cl)c(C(=O)N(Cc2ccccc2)Cc2ccco2)n1	1	-43*	1	-3	-26
CN(C)c1cccc(/C=C(\C#N)c2ccccc2)c1	-1	-32*	-1	0	17
